The nature of test [1]: compound effects on lung adenocarcinoma cell viability – A549, calcein-AM fluorescence, 48 h, basal, profiling panel (AID 1162). Note: test concentration not given here. The following applies: higher = more signal.
Test [2] in a line: compound effects on differentiated 3T3-L1 adipocyte viability – cell-based, 3T3-L1 adipocytes, calcein-AM fluorescence, 48 h, basal, profiling panel (AID 1163). Note: test concentration not given here. The following applies: 3T3-L1 adipocytes viability, higher = more signal.
Test [3] is described as follows: compound effects on hepatocellular carcinoma cell viability – HepG2, calcein-AM fluorescence, 48 h, basal, profiling panel (AID 1164). Note: test concentration not given here. The conditions noted are these: higher = more signal.
Test [4] in a line: compound effects on multiple myeloma cell viability – MM1S, calcein-AM fluorescence, 48 h, basal, profiling panel (AID 1165).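 Note: viability of MM1S multiple myeloma cells under basal unstimulated conditions; test concentration not given here.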 The following applies: higher = more signal.
A short description of test [5]: calcein-AM signal in unstimulated myeloma cells – cell-based, calcein-AM fluorescence, 48 h, PK04 Diversity Set, profiling panel (AID 1166).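 Note: cells grown under basal conditions without added stimulus; test concentration not given here.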 The following applies: RPMI8226 myeloma viability, higher = more signal.
The nature of test [6]: JC-1 mitochondrial signal, unstimulated HepG2 cells – cell-based, JC-1 fluorescence, 24 h, 100 nL compound, profiling panel (AID 1167). Note: test concentration not given here. The conditions noted are these: HepG2 mitochondrial potential, higher = more signal.
The nature of test [7]: JC-1 mitochondrial signal, unstimulated adipocytes – cell-based, JC-1 fluorescence, 3T3-L1 adipocytes, 24 h, 100 nL compound, profiling panel (AID 1168). Note: test concentration not given here. The following applies: JC-1 mitochondrial fluorescence, higher = more signal, called active from +8 up or from −8 down.
Test [8] is described as follows: JC-1 mitochondrial signal, unstimulated myeloma cells – cell-based, JC-1 fluorescence, RPMI8226, 24 h, 100 nL compound, profiling panel (AID 1169). Note: test concentration not given here. The following applies: JC-1 mitochondrial potential fluorescence, higher = more signal.
Test [9] is described as follows: JC-1 mitochondrial signal, unstimulated MM1S myeloma – cell-based, JC-1 fluorescence, 24 h, 100 nL compound, profiling panel (AID 1170). Note: test concentration not given here. The following applies: MM1S mitochondrial potential, higher = more signal.
A short description of test [10]: resazurin metabolic signal in A549 cells – cell-based, resazurin fluorescence, 24 h, PK04 Diversity Set, profiling panel (AID 1171). Note: test concentration not given here. The conditions noted are these: A549 viability, higher = more signal, called active from +8 up or from −8 down. Background: Resazurin is reduced to fluorescent resorufin, in cell work by metabolically active cells.
Test [11] is described as follows: resazurin metabolic signal in HepG2 cells – cell-based, resazurin fluorescence, 24 h, PK04 Diversity Set, profiling panel (AID 1172). Note: test concentration not given here. The following applies: HepG2 viability, higher = more signal.
A short description of test [12]: budding yeast growth changes without added modifier – OD600, strain BY4716, 24 h, basal condition, primary screen (AID 1173). The conditions noted are these: S. cerevisiae BY4716 growth, OD600, 24 h; higher = more signal, called active from +8 up or from −8 down.
Test [13] is described as follows: viability profiling in MM1S myeloma cells – cell-based, resazurin fluorescence, basal, 24 h, PK04 Diversity Set, profiling panel (AID 1174). Note: test concentration not given here. The following applies: higher = more signal, called active from +8 up or from −8 down.
For test [14], the target named is Dihydroorotate dehydrogenase (quinone), mitochondrial (Plasmodium falciparum (isolate 3D7)) (UniProt Q08210). The experiment in a line: inhibition of P. falciparum DHODH – biochemical, C-terminal His tag, absorbance 600 nm, primary screen (AID 1175).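 Note: recombinant parasite enzyme with a five histidine tag at its C terminus; test concentration not given here.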 The following applies: PfDHODH enzyme, DCIP absorbance 600 nm; higher = more signal, called active from +8 up or from −8 down.

Test [15] is described as follows: inhibition of PAO1 biofilm formation – strain PAO1, LB-PBS medium, absorbance 600 nm, primary screen (AID 1176). Note: test concentration not given here. The conditions noted are these: P. aeruginosa PAO1 growth/biofilm, A600, 12 h; higher = more signal.
A short description of test [16]: growth modulation of vineyard yeast isolate – strain RM11-1a, OD600, basal, 24 h, primary screen (AID 1177).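 Note: cultures grown under basal conditions with no added stressor; test concentration not given here.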 The conditions noted are these: S. cerevisiae RM11-1a growth, OD600, 24 h; higher = more signal, called active from +8 up or from −8 down.
A short description of test [17]: growth of efflux-deficient E. coli DRC39 – strain DRC39, OD650, 24 h, E. coli filamentation inducers, primary screen (AID 1178).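 Note: growth measured as culture turbidity by optical density at 650 nm; test concentration not given here.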 The conditions noted are these: E. coli DRC39 acrAB, higher = more signal, called active from +8 up or from −8 down.
The nature of test [18]: growth of efflux-deficient E. coli DRC39 – strain DRC39, OD650, 48 h, E. coli filamentation inducers, primary screen (AID 1179).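 Note: screen aims at cell division blockers that make cells filament.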 The conditions noted are these: E. coli DRC39 delta-acrAB growth, higher = more signal, called active from +8 up or from −8 down.
The nature of test [19]: viability profiling in RPMI8226 myeloma cells – cell-based, resazurin fluorescence, basal, 24 h, PK04 Diversity Set, profiling panel (AID 1180).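 Note: RPMI8826 multiple myeloma cell line at 5000 cells per well; test concentration not given here.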 The following applies: higher = more signal.
Test [20] has as its target E3 ubiquitin-protein ligase XIAP (Homo sapiens) (UniProt P98170). The test is described as follows: small molecules binding XIAP protein – biophysical, small-molecule microarray, fluorescence 635 nm, primary screen (AID 1181).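 Note: score merges 667 nm emission and signal to noise over triplicate slides.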 The conditions noted are these: higher = more signal.

Calls of active or inactive are those of the source. Unless noted, the rule behind the calls is not given here.

The values below come from PubChem BioAssay.

E3 ubiquitin-protein ligase XIAP (Homo sapiens), sequence (P98170 whole entry, looked up): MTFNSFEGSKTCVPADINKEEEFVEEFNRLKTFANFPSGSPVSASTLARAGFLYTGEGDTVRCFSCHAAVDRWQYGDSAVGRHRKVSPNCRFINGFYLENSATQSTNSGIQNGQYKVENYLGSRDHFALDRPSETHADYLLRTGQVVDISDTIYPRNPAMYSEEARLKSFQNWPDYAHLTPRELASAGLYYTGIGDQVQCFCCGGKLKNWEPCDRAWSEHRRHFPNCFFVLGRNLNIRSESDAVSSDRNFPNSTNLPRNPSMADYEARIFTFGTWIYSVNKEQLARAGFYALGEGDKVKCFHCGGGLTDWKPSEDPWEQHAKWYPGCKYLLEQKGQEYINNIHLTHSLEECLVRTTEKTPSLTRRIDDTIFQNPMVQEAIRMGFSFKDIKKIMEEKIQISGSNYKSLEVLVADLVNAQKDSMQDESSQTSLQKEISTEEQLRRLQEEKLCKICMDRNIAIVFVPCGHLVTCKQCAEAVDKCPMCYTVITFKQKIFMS
Dihydroorotate dehydrogenase (quinone), mitochondrial (Plasmodium falciparum (isolate 3D7)), sequence (Q08210 whole entry, looked up): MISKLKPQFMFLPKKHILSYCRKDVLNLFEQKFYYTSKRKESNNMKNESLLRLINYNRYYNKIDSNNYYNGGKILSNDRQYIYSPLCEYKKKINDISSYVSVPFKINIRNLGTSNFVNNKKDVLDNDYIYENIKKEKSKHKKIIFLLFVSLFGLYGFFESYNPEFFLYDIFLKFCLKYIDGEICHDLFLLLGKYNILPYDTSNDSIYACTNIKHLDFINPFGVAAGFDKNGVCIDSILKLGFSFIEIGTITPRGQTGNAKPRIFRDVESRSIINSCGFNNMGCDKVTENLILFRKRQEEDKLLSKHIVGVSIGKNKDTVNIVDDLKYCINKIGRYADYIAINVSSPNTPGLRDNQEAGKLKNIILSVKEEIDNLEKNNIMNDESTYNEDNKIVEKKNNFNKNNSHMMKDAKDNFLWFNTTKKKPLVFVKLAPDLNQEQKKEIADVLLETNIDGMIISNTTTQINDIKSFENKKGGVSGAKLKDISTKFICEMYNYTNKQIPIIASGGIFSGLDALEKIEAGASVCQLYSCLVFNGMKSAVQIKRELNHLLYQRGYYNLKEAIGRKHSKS

As for `COc1ccc(C(=O)Nc2cccc(CN3C(=O)[C@@]4(O[C@@H](CCn5cc(CCO)nn5)[C@H]([Si](C)(C)c5ccc(OC)cc5)[C@H]4C)c4ccccc43)c2)cc1`, the z-score in test [1] is -1.31; in test [2] it was -0.599; in [3], -4.58; in test [4], -2.88; in [5], -4.33; in test [6] it was 0.254. Further, the z-score in test [7] is 0.285 (inactive); in test [8], -0.136; in [9], -2.3; in [10] it was -4.55 (inactive); in test [11] it was -5.75; in [12], -6.12 (inactive). The z-score is -9.07 (active) in test [13]; 0.769 (inactive) in test [15]; 3.1 (inactive) in [16]; 1.7 (inactive) in [17]; 0.633 (inactive) in test [18]; -6.23 in test [19]. Also, the composite z-score in test [14] is 1.42 (inactive); in [20] it was 0.126.
Turning to `O=C1OCCC=C[C@H]2OC34C=CCN(c5ccc6ccccc6c5)C(=O)[C@H]3N(CCCCCO)C(=O)[C@@H]4C12` (stereo not given in full), the z-score in test [1] was 0.32; in test [2], -0.691; in test [3], 1.84; in test [4] it was 1.35; in test [5], 0.0492; in test [6], 1.53. Further, the z-score in test [7] is -0.279 (inactive); in test [8], -0.0802; in [9], -0.0576; in test [10] it was 0.384 (inactive); in test [11] it was 1.32; in test [12], -0.805 (inactive). For the same compound, the z-score in test [13] was 0.835 (inactive); in test [15] it was 0.357 (inactive); in test [16], -0.403 (inactive); in test [17] it was 1.61 (inactive); in test [18], 1.74 (inactive); in test [19], 1.28. Besides, the composite z-score in test [14] is -0.556 (inactive); in test [20] it was -0.174.
Turning to `[N-]=[N+]=Nc1ccccc1C[C@]1(C(=O)NCCN2CCOCC2)N=C(c2ccc(OCCCO)cc2)O[C@H]1c1ccccc1`, the z-score is -0.0454 in test [1]; 0.0937 in [2]; -0.256 in test [3]; -0.0793 in test [4]; -0.26 in test [5]; 0.771 in [6]. The z-score in test [7] was 0.00214 (inactive); in [8], -0.309; in test [9] it was -0.777; in test [10], 1.24 (inactive); in test [11], 0.224; in test [12], -3.1 (inactive). Moreover, the z-score in test [13] was -0.359 (inactive); in test [15], 0.565 (inactive); in test [16], -0.52 (inactive); in test [17] it was 0.148 (inactive); in test [18], -0.338 (inactive); in test [19] it was -0.554. In addition, the figures for the composite z-score in test [14] and in [20] were -0.0351 (inactive) and 0.0679, respectively.
On to `CC(C)c1ccc(NN2C(C(O)c3cccc(O)c3)C=CC3C(=O)N(c4ccccc4)C(=O)C32)cc1` (stereo not given), for which the z-score was -1.09 in test [1]; -0.35 in [2]; -0.753 in test [3]; -0.26 in test [4]; -0.237 in [5]; -1.85 in test [6]. Also, the z-score is -0.948 (inactive) in test [7]; -0.554 in [8]; -0.749 in [9]; 0.403 (inactive) in test [10]; -0.546 in test [11]; -0.914 (inactive) in test [12]. Further, the z-score in test [13] was -0.501 (inactive); in [15] it was 0.186 (inactive); in test [16], 1.63 (inactive); in test [17], -0.0564 (inactive); in test [18] it was -0.063 (inactive); in [19] it was -0.111. Also, the composite z-score was 0.523 (inactive) in test [14] and 0.42 in [20].
Consider `COCCOC(=O)N1C(=O)[C@@]2(c3cc(C#CC4(O)CCCCCC4)ccc31)[C@H](C(=O)N1CCCCCCC1)[C@H]1C(=O)O[C@H](c3ccccc3)[C@H](c3ccccc3)N1[C@@H]2c1ccccc1OCCO`, for which the z-score in test [1] was 0.424; in test [2], 1.64; in [3] it was 0.504; in test [4], -0.658; in test [5] it was -1.87; in test [6], -0.679. Further, the z-score was 0.656 (inactive) in [7]; -0.658 in test [8]; -0.987 in test [9]; -1.1 (inactive) in test [10]; -0.449 in test [11]; 0.71 (inactive) in [12]. Further, the z-score in [13] was -0.297 (inactive); in [15], 1.07 (inactive); in [16], 2.36 (inactive); in test [17], -1.49 (inactive); in test [18], -1.16 (inactive); in test [19], -0.432. For the same compound, the values for the composite z-score in [14] and in test [20] were 0.969 (inactive) and 0.026, respectively.
As for `CCOC(=O)C1=CCC(C(C)(C)C)N(S(=O)(=O)c2ccc(C)cc2)C1` (stereo not given), the z-score in test [1] is -0.723; in test [2] it was -0.194; in [3], -0.157; in test [4], -2.31; in test [5] it was -1.28; in [6], -1. Also, the z-score in test [7] is 0.161 (inactive); in test [8], -0.1; in test [9] it was -0.562; in test [10], 0.613 (inactive); in test [11], -0.462; in test [12], 0.586 (inactive). The z-score was -0.0359 (inactive) in test [13]; -0.321 (inactive) in test [15]; 1.29 (inactive) in test [16]; -0.021 (inactive) in test [17]; -0.52 (inactive) in [18]; -0.719 in test [19]. Moreover, the results for the composite z-score in [14] and in test [20] were 0.406 (inactive) and -0.0476, respectively.
In the case of `Cc1ccc(S[C@]2(C(=O)NC3CC3)CC(=O)N(Cc3ccccc3)[C@@H]2c2ccc(CO)cc2)cc1`, the z-score in test [1] was 1.29; in [2], -0.119; in test [3] it was -0.12; in [4] it was -0.0947; in [5], 0.181; in [6] it was -0.439. The z-score in [7] is -0.199 (inactive); in [8], 1.07; in [9], -0.452; in test [10] it was 0.846 (inactive); in test [11] it was -0.177; in test [12], -1.71 (inactive). For the same compound, the z-score was 0.262 (inactive) in test [13]; 0.196 (inactive) in test [15]; -0.5 (inactive) in test [16]; 0.354 (inactive) in test [17]; -0.255 (inactive) in test [18]; 0.35 in test [19]. The composite z-score is -0.867 (inactive) in [14] and 0.0424 in test [20].
Take `CCCCCN1CC=CC23O[C@@H]4/C=C\CCCOC(=O)C4[C@H]2C(=O)N(CCCCCCO)[C@@H]3C1=O` (stereo not given in full): the z-score in test [1] was 1.26; in test [2], 2.1; in [3], 1.54; in test [4], 1.37; in [5], 1.97; in test [6], 0.482. Besides, the z-score is -0.462 (inactive) in test [7]; 0.521 in test [8]; -1.09 in test [9]; 0.4 (inactive) in [10]; 0.239 in [11]; -2.73 (inactive) in test [12]. For the same compound, the z-score is 0.972 (inactive) in test [13]; 1.45 (inactive) in [15]; -3.12 (inactive) in [16]; 0.758 (inactive) in test [17]; 0.868 (inactive) in test [18]; 1.42 in [19]. The figures for the composite z-score in test [14] and in [20] were -2.25 (inactive) and 0.147, respectively.
